Assay outcomes as filed in PubChem BioAssay.
An excerpt weighted towards active compounds, which were near 3.4% of everything screened.
PAFAH1B3 FP inh – inhibitors of human PAFAH1B3; Q15102; recombinant PAFAH1B3, FP-rhodamine probe, fluorescence polarization; inhibition, % at 3.39 µM; 340,000 tested, 0.28% active;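 active = inhibition above the screen-wide average of all tested compounds plus 3 SD, cut at about 25% in these data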;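 also: 0% = enzyme with DMSO only and 100% = wells lacking PAFAH1B3 protein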
PP5 inh – blocks human protein phosphatase 5 activity. purified PP5c, OMFP substrate fluorescence. inhibition, % at 6.7 µM. 320,000 tested, 0.18% active;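 active = inhibition above the campaign's mean inhibition across all tested compounds plus 3 SD, cut at about 9.5% in these data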;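 also: 0% = DMSO only and 100% = 100 µM cantharidin control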
PAFAH2 FP inh – inhibitors of human PAFAH2 | Q99487 | recombinant PAFAH2, FP-rhodamine activity probe, fluorescence polarization | inhibition, % at 3.39 µM | 340,000 tested, 0.99% active;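 active = inhibition above the mean over all tested compounds plus 3 SD, cut at about 30% in these data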;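 also: inhibitors block probe labeling of enzyme so polarization drops; 0% = enzyme with DMSO and 100% = wells lacking PAFAH2 protein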
pPAFAH FP inh – pPAFAH (human) enzyme inhibition; 330,000 tested, 1.5% active; Q13093; inhibition, % at 3.39 µM; recombinant pPAFAH, FP-rhodamine probe fluorescence polarization;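 active = inhibition above the mean inhibition across the screen plus 3 SD, cut at about 25% in these data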;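 also: inhibitors block binding of the rhodamine activity-based probe so polarization drops; 0% = enzyme with DMSO and 100% = wells lacking pPAFAH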
Target sequence (Q13093 whole entry, looked up): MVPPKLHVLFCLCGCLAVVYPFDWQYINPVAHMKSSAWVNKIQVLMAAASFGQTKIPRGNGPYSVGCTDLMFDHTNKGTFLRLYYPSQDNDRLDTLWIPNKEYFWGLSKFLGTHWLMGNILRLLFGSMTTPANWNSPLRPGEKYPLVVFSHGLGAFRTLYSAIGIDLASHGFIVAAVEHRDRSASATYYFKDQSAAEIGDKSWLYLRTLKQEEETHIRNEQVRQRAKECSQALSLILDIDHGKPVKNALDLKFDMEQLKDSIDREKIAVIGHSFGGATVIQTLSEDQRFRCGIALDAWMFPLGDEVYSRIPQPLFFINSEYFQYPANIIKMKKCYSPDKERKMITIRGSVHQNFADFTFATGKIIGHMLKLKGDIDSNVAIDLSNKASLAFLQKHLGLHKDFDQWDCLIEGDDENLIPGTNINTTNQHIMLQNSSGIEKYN
PP1 counter – counter-screen for PP5 inhibitors: inhibitors of human PP1-alpha | inhibition, % at 6.7 µM | purified PP1alpha, OMFP fluorescence | P62136 | 320,000 tested, 0.9% active | AID 2235;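 active = inhibition above the mean inhibition of all tested compounds plus 3 SD, computed separately for each screening campaign, cut at about 15% in these data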
PAFAH1B2 inh – blocks human PAF acetylhydrolase 1b catalytic subunit 2 | P68402 | AID 492953 | 340,000 tested, 1.2% active | recombinant PAFAH1B2, FP-rhodamine activity probe, fluorescence polarization | inhibition, % at 3.39 µM;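 active = inhibition above the mean of all tested compounds plus 3 SD, cut at about 24% in these data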;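 also: 0% = enzyme with DMSO and 100% = wells lacking PAFAH1B2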
Target sequence (P68402 whole entry, looked up): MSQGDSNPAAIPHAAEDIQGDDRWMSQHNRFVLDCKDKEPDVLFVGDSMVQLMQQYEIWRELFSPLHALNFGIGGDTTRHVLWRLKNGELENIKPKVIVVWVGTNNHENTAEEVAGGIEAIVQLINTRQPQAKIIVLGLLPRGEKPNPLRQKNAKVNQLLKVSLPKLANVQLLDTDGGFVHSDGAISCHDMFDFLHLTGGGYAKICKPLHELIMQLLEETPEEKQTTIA
* hit, by the source's call.

What do the screens show for `CN1CCN(C(=O)CSc2nc(-c3cccs3)cc(-c3cccs3)c2C#N)CC1`?
PAFAH1B3 FP inh: 5.7; PP5 inh: 1.4; PAFAH2 FP inh: 19.1; pPAFAH FP inh: 27.5*; PP1 counter: -2.1; PAFAH1B2 inh: 4.0

What do the screens show for `O=C(CSc1nnc(SCc2ccccc2)s1)N/N=C/c1ccc(Cl)cc1Cl`?
PAFAH1B3 FP inh: 9.7; PP5 inh: -1.7; PAFAH2 FP inh: -7.9; pPAFAH FP inh: 7.0; PP1 counter: 1.2; PAFAH1B2 inh: 6.1

What do the screens show for `CC(C)n1cnc2c(NCc3ccccc3)cc(Cc3ccc(F)cc3)cc21`?
PAFAH1B3 FP inh: 6.5; PP5 inh: 0.0; PAFAH2 FP inh: 16.7; pPAFAH FP inh: 27.8*; PP1 counter: 3.2; PAFAH1B2 inh: 4.8

What do the screens show for `COc1ccccc1NC(=O)C1CCN(C(=O)NCc2ccccc2)CC1`?
PAFAH1B3 FP inh: 7.7; PP5 inh: 3.1; PAFAH2 FP inh: 6.2; pPAFAH FP inh: 31.8*; PP1 counter: -5.7; PAFAH1B2 inh: 4.6

Results for O=C(OC(C(=O)NCc1cccs1)c1ccccc1F)c1ccco1 (stereo not drawn) ?
PAFAH1B3 FP inh: -2.5; PP5 inh: 3.2; PAFAH2 FP inh: 1.3; pPAFAH FP inh: 4.3; PP1 counter: -4.6; PAFAH1B2 inh: 0.9

How did C=COCCNC(=O)C(=O)NC(C)C do in these assays?
PAFAH1B3 FP inh: 1.4; PP5 inh: 1.8; PAFAH2 FP inh: -6.2; pPAFAH FP inh: 3.3; PP1 counter: 3.2; PAFAH1B2 inh: -0.2

What do the screens show for `NS(=O)(=O)c1ccc(NC(=O)COC(=O)C2CCCCC2)cc1`?
PAFAH1B3 FP inh: 7.8; PP5 inh: 0.8; PAFAH2 FP inh: -0.7; pPAFAH FP inh: 9.1; PP1 counter: -1.0; PAFAH1B2 inh: 1.5

Results for CCCCn1c(N)c(N(CC)C(=O)c2ccc(C)cc2)c(=O)[nH]c1=O ?
PAFAH1B3 FP inh: 5.1; PP5 inh: 0.0; PAFAH2 FP inh: 4.7; pPAFAH FP inh: 3.8; PP1 counter: -0.8; PAFAH1B2 inh: -1.6

What do the screens show for `O=C(/C=C/c1ccc([N+](=O)[O-])cc1)NCCc1ccccc1`?
PAFAH1B3 FP inh: 7.0; PP5 inh: 2.6; PAFAH2 FP inh: 16.0; pPAFAH FP inh: 2.0; PP1 counter: -1.4; PAFAH1B2 inh: 4.9

How did Cc1ccccc1-n1c(SCC(=O)Nc2c(C)cccc2C)nc(O)cc1=O do in these assays?
PAFAH1B3 FP inh: 2.5; PP5 inh: 0.4; PAFAH2 FP inh: -7.8; pPAFAH FP inh: 31.1*; PP1 counter: 1.1; PAFAH1B2 inh: 1.8

What do the screens show for `O=C(COc1ccccc1)NCc1nnc2c3ccccc3c(-c3ccccc3)nn12`?
PAFAH1B3 FP inh: 6.2; PP5 inh: 0.6; PAFAH2 FP inh: 12.2; pPAFAH FP inh: 12.2; PP1 counter: -0.1; PAFAH1B2 inh: 2.6

What do the screens show for `O=C(NC1C/C(=N/O)c2cc3c(cc21)OCO3)C(F)(F)F` (stereo not drawn)?
PAFAH1B3 FP inh: 9.3; PP5 inh: -3.2; PAFAH2 FP inh: -6.7; pPAFAH FP inh: 4.3; PP1 counter: -2.3; PAFAH1B2 inh: -2.1

What do the screens show for `COC(=O)c1ccc(S(=O)(=O)NCc2ccco2)n1C`?
PAFAH1B3 FP inh: 9.7; PP5 inh: -1.1; PAFAH2 FP inh: -2.1; pPAFAH FP inh: 4.1; PP1 counter: -4.3; PAFAH1B2 inh: -1.4

How did c1ccc(Nc2nc(NCc3ccco3)c3ccccc3n2)cc1 do in these assays?
PAFAH1B3 FP inh: 8.6; PP5 inh: 1.2; PAFAH2 FP inh: -0.5; pPAFAH FP inh: 5.2; PP1 counter: 16.4*; PAFAH1B2 inh: 1.0

Results for Cc1cc(Nc2cccc(Cl)c2)nc(NCc2ccccc2)n1 ?
PAFAH1B3 FP inh: 4.5; PP5 inh: 6.6; PAFAH2 FP inh: 4.8; pPAFAH FP inh: -0.6; PP1 counter: 16.2*; PAFAH1B2 inh: 7.5

What do the screens show for `Cc1cc(C(F)(F)F)n2nc(-c3cnn(C)c3C(F)(F)F)cc2n1`?
PAFAH1B3 FP inh: -0.1; PP5 inh: -1.5; PAFAH2 FP inh: 5.4; pPAFAH FP inh: 4.5; PP1 counter: -2.3; PAFAH1B2 inh: 0.5

Results for O=C(NC(=S)N1CCN(c2ccc(C(F)(F)F)cc2[N+](=O)[O-])CC1)c1cccs1 ?
PAFAH1B3 FP inh: -2.6; PP5 inh: -0.4; PAFAH2 FP inh: 4.2; pPAFAH FP inh: 33.8*; PP1 counter: 2.6; PAFAH1B2 inh: 1.7

How did O=C1CSC(c2ccc([N+](=O)[O-])cc2)N1CCN1CCCCC1 (stereo not drawn) do in these assays?
PAFAH1B3 FP inh: 4.7; PP5 inh: -1.6; PAFAH2 FP inh: 2.0; pPAFAH FP inh: 1.3; PP1 counter: -6.0; PAFAH1B2 inh: 13.0

How did CCCCNC(=O)CC1C(=O)N(Cc2ccccc2)C(C)c2nc3ccccc3n21 (stereo not drawn) do in these assays?
PAFAH1B3 FP inh: -3.8; PP5 inh: -1.1; PAFAH2 FP inh: 4.0; pPAFAH FP inh: 1.8; PP1 counter: 0.5; PAFAH1B2 inh: 3.0

Results for Cc1ccc(NS(=O)(=O)c2ccc(CCC(=O)NCc3ccccn3)cc2)cc1 ?
PAFAH1B3 FP inh: -2.8; PP5 inh: 4.1; PAFAH2 FP inh: 3.4; pPAFAH FP inh: 31.9*; PP1 counter: 0.9; PAFAH1B2 inh: 7.2

Results for O=C(O)c1cc2cc(Cl)cc(Cl)c2oc1=O ?
PAFAH1B3 FP inh: -5.4; PP5 inh: 2.3; PAFAH2 FP inh: 11.1; pPAFAH FP inh: 26.7*; PP1 counter: -3.2; PAFAH1B2 inh: -0.8

How did CCOc1cc(/C=C2\C(=O)ON=C2c2ccccc2)cc(Br)c1O do in these assays?
PAFAH1B3 FP inh: 3.7; PP5 inh: 0.8; PAFAH2 FP inh: 27.4; pPAFAH FP inh: -1.0; PP1 counter: 1.4; PAFAH1B2 inh: 7.4

How did Cc1ccc(S(=O)(=O)N2[C@@H](c3ccc(Cl)cc3)C(C(=O)O)=CC[C@H]2c2ccc(C(C)C)cc2)cc1 do in these assays?
PAFAH1B3 FP inh: 7.7; PP5 inh: -0.6; PAFAH2 FP inh: 15.5; pPAFAH FP inh: 3.0; PP1 counter: 2.3; PAFAH1B2 inh: 93.0*

How did CC(Oc1ccc(Br)cc1)C(=O)NCC(c1cccs1)N1CCOCC1 (stereo not drawn) do in these assays?
PAFAH1B3 FP inh: 10.5; PP5 inh: 0.5; PAFAH2 FP inh: 3.0; pPAFAH FP inh: 1.7; PP1 counter: -2.4; PAFAH1B2 inh: 26.5*

Results for C[C@@H]1COC(=O)[C@H](Cc2ccc(F)cc2)C/C=C\C[C@@H](CC(=O)N[C@H](CO)Cc2ccccc2)C(=O)N1 ?
PAFAH1B3 FP inh: -4.0; PAFAH2 FP inh: 8.8; pPAFAH FP inh: 2.5; PAFAH1B2 inh: 26.9*

Results for CCN(CC)c1ccc(NC(=O)COC(=O)/C=C/c2nc3ccccc3s2)cc1 ?
PAFAH1B3 FP inh: 4.9; PP5 inh: 1.3; PAFAH2 FP inh: -0.8; pPAFAH FP inh: 12.6; PP1 counter: 15.3*; PAFAH1B2 inh: -2.5

Results for O=C(COC(=O)c1ccc(Cl)s1)c1ccc[nH]1 ?
PAFAH1B3 FP inh: 7.1; PP5 inh: -0.6; PAFAH2 FP inh: 13.0; pPAFAH FP inh: 9.2; PP1 counter: -5.6; PAFAH1B2 inh: -7.2
